In PubChem BioAssay (Tox21):
“And” between values parts separate entries of the source, which are not always exact repeats. Equal entries are not always repeated. A structure can be active in one record and inactive in another. The source made the active and inactive calls. Entries that show only a call come without a potency. Unless noted, calls follow the shape of the dose curve; as a rule, active = well fitted curve in the direction sought with a large enough effect in the repeat runs; inconclusive = weak or mixed curves; inactive = no such curve, though single readings can be large; an effect the other way counts as inactive or inconclusive.

Experiments:
[1] = qHTS assay to identify small molecule antagonists of the thyroid receptor (TR) signaling pathway (AID 743065); conditions: GH3.TRE-Luc, T3-stimulated luciferase inhibition, 23.5 h; series mostly up to 70.3 µM; also: nearly all actives have a fitted effect of over 55% in size; also: potency is read from the fitted curve at half-maximal effect
How it was run: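 GH3.TRE-Luc rat pituitary cells (two TREs driving luciferase) were dosed with compound, then stimulated with 1 nM T3 (final) for 23.5 h at 37 C. ONE-Glo luminescence was the read-out, with CellTiter-Fluor fluorescence as the cytotoxicity counter-screen.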

[2] = system: thyroid hormone receptor (rat, GH3 cells); assay: qHTS assay to identify small molecule agonists of the thyroid receptor (TR) signaling pathway (AID 743066; calls by dose curve); conditions: GH3.TRE-Luc cells, TR agonist luciferase, 24 h; series mostly up to 83.9 µM
[3] = qHTS assay to identify small molecule antagonists of the estrogen receptor alpha (ER-alpha) signaling pathway using the BG1 cell line - cell viability counter screen (AID 743081); conditions: BG1Luc4E2 viability, CellTiter-Fluor, 22 h; series mostly up to 70.3 µM;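 also: compound given together with 17beta-estradiol as the ER stimulus; nearly all actives have a fitted effect of over 45% in size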; also: potency is read from the fitted curve at half-maximal effect
[4] = biological target: Aromatase (Homo sapiens) (UniProt P11511); assay: qHTS assay to identify aromatase inhibitors (AID 743083); conditions: MCF-7 aro ERE, testosterone-driven ERE luciferase, 24 h; series mostly up to 70.3 µM; also: nearly all actives have a fitted effect of over 55% in size; also: potency is read from the fitted curve at half-maximal effect
[5] = qHTS assay to identify small molecule antagonists of the estrogen receptor alpha (ER-alpha) signaling pathway - cell viability counter screen (AID 743074; calls by dose curve;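 also: HEK293 cells carrying ER-alpha-UAS-bla reporter stimulated with 17beta-estradiol; nearly all actives have a fitted effect of over 45% in size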; also: potency is read from the fitted curve at half-maximal effect); conditions: ERalpha-bla HEK293 viability, CellTiter-Glo luminescence, 18 h; series mostly up to 69.4 µM
[6] = qHTS assay to identify aromatase inhibitors - cell viability counter screen (AID 743084); conditions: MCF-7 aro ERE viability, CellTiter-Fluor, 24 h; series mostly up to 70.3 µM;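 also: cells stimulated with testosterone during compound exposure; nearly all actives have a fitted effect of over 55% in size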; also: potency is read from the fitted curve at half-maximal effect
[7] = biological target: Estrogen receptor (Homo sapiens) (UniProt P03372); assay: qHTS assay to identify small molecule agonists of the estrogen receptor alpha (ER-alpha) signaling pathway using the BG1 cell line (AID 743079); conditions: BG1Luc4E2 cells, ERE-luciferase agonist, 22 h; series mostly up to 70.3 µM; also: nearly all actives have a fitted effect of over 20% in size; also: potency is read from the fitted curve at half-maximal effect
[8] = qHTS assay to identify small molecule antagonists of the estrogen receptor alpha (ER-alpha) signaling pathway using the BG1 cell line (AID 743080; calls by dose curve;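 also: BG1 cells stimulated with 17beta-estradiol alongside compound; nearly all actives have a fitted effect of over 25% in size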; also: potency is read from the fitted curve at half-maximal effect); conditions: BG1Luc4E2 ERE-luciferase antagonist mode, luminescence; series mostly up to 70.3 µM
How it was run: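 BG1-Luc-4E2 cells (endogenous full-length ER-alpha, stable 4×ERE-luciferase) were starved 5 days in phenol-red-free medium with 10% charcoal-stripped FBS, plated 24 h, then given compound plus 17beta-estradiol for 21.5 h at 37 C; ONE-Glo luminescence read after 30 min.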

[9] = biological target: Estrogen receptor (Homo sapiens) (UniProt P03372); assay: qHTS assay to identify small molecule antagonists of the estrogen receptor alpha (ER-alpha) signaling pathway (AID 743069; active = well fitted curve in the direction sought with a large enough effect in the signal ratio in the repeat runs, not every such curve was filed as active; inconclusive = weak or mixed curves, or effect the other way; inactive = no such curve, though single readings can be large or run the other way; the % refers to the signal ratio; also: potency is read from the fitted curve at half-maximal effect); conditions: HEK293 ER-alpha-UAS-bla, beta-lactamase ratio, antagonist mode; series mostly up to 69.4 µM
How it was run: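 Reporter cells (ER-alpha-bla, HEK293 background) are conditioned overnight in stripped-serum medium (2% charcoal-stripped FBS). Compound and 17beta-estradiol exposure runs 18 hr at 37C, 5% CO2.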

[10] = biological target: Estrogen receptor (Homo sapiens) (UniProt P03372); assay: qHTS assay to identify small molecule agonists of the estrogen receptor alpha (ER-alpha) signaling pathway (AID 743075; calls by dose curve;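 also: HEK293 GripTite cells with ER-alpha and UAS-driven beta-lactamase reporter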; also: potency is read from the fitted curve at half-maximal effect); conditions: HEK293 ER-alpha-UAS-bla, beta-lactamase FRET ratio, 18 h; series mostly up to 70.1 µM

Chain of Estrogen receptor (Homo sapiens) (P03372 whole entry, looked up): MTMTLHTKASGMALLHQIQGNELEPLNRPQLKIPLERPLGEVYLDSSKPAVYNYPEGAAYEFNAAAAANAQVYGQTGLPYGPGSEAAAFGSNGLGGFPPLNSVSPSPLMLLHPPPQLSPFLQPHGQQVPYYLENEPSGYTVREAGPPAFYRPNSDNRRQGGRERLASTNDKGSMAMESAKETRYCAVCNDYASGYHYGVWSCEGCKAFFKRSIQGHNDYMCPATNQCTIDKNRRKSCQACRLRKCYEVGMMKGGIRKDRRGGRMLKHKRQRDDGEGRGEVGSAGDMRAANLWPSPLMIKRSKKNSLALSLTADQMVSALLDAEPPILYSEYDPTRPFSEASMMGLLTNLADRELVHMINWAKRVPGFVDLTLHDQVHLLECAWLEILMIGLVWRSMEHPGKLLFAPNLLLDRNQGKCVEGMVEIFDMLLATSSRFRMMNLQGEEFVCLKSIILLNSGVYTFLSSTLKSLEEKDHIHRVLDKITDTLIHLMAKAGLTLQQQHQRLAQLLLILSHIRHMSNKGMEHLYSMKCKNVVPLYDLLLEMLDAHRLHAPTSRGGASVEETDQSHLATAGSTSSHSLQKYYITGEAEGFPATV
Chain of Aromatase (Homo sapiens) (P11511 whole entry, looked up): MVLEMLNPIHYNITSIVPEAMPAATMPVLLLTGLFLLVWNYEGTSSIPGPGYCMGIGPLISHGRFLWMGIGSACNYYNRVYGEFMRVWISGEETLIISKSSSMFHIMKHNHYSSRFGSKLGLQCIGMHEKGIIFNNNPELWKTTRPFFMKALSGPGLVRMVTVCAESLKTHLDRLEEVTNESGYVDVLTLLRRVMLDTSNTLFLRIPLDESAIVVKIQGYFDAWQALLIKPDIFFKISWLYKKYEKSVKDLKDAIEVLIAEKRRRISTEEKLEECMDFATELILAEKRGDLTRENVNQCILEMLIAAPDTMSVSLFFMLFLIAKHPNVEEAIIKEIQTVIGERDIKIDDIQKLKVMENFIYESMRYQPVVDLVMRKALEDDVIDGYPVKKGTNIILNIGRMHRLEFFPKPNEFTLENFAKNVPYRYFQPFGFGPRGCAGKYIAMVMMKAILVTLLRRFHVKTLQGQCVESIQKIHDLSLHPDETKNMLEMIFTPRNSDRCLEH

SMILES	Potency [1]	outcome [2]	Potency [3]	Potency [4]	Potency [5]	Potency [6]	Potency [7]	Potency [8]	Potency [9]	Potency [10]
CC(C)=CCC1=C(O)c2ccccc2C(=O)C1=O	0.171 µM (active)	inactive	54.2 µM (active)	inactive						
CN(C)C(=O)COC(=O)Cc1ccc(OC(=O)c2ccc(N=C(N)N)cc2)cc1	inactive	inactive	inactive		inactive					
CCC(CC)C(C)CCOC(C)=O (configuration not stated)	inactive	inactive	inactive	inactive	inactive	inactive				
NC[C@H]1O[C@H](O[C@H]2[C@H](O[C@@H]3O[C@H](CO)[C@@H](O)[C@H]3O)C(O)[C@H](N)C[C@@H]2N)[C@H](N)[C@@H](O)[C@@H]1O (some centres not stated)	inactive	inactive	inactive	inactive	inactive	inactive				
CCCCOC(=O)CC	inactive	inactive	inactive	inactive	inactive	inactive				
CCCNCCC	inactive	inactive	inactive	inactive		inactive				
OCC(F)(F)F	inactive	inactive	inactive	inactive	inactive	inactive				
COc1ccc(NC(=O)CC(C)=O)cc1	inactive	inactive	inactive	inactive	inactive	inactive				
O=S(=O)(O)c1ccc(Nc2nc(Nc3ccc(/C=C/c4ccc(Nc5nc(Nc6ccc(S(=O)(=O)O)cc6)nc(N(CCO)CCO)n5)cc4S(=O)(=O)O)c(S(=O)(=O)O)c3)nc(N(CCO)CCO)n2)cc1	inactive	inactive		inactive			inactive	inactive		
CCCCCCCCCCCCOC(=O)c1ccc(O)cc1	27.5 µM (active)		inactive	30.9 µM (active)	inactive		inactive		44 µM [inconclusive] (active)	inactive
Cc1ccc(C(=O)O)cc1	inactive	inactive	inactive	inactive	inactive	inactive				
CCc1oc2ccccc2c1C(=O)c1cc(I)c(O)c(I)c1	21.1 µM (active)	inactive	inactive			inactive				inactive
O=C(O)CCN(C1(C(=O)NO)CCCC1)S(=O)(=O)c1ccc(Oc2ccc(F)cc2)cc1	inactive	inactive	inactive	inactive	inactive	inactive				
Nc1ccc(C(=O)O)c(O)c1	inactive	inactive	inactive	inactive	inactive	inactive				
C=CCCC(=O)/C=C/C1C(C)=CCCC1(C)C (configuration not stated)	61.1 µM (active)	inactive	inactive		inactive					
OCCN1CCN(CCCN2c3ccccc3Sc3ccc(C(F)(F)F)cc32)CC1	6.68 µM (active)		inactive		inactive		inactive	inactive	inactive	inactive
C=CCn1c(=O)n(CC=C)c(=O)n(CC=C)c1=O	inactive	inactive	inactive	inactive	inactive	inactive				
Cc1cccc2cccnc12	inactive	inactive	inactive	inactive	inactive	inactive				
O=C1C(c2[nH]c3ccc(S(=O)(=O)O)cc3c2O)=Nc2ccc(S(=O)(=O)O)cc21	inactive	inactive	inactive	inactive	inactive	inactive				
O=C1c2ccccc2C(=O)N1SC1CCCCC1	24.3 µM (active) and 15.4 µM (active)	inactive	inactive	43.2 µM (active)		27.3 µM (active) and 24.3 µM (active)	inactive	inactive		inactive
Sc1nc2ccccc2s1	inactive	inactive	inactive		inactive	inactive				
O=C1OC2(c3ccc(O)cc3Oc3cc(O)ccc32)c2ccc(N=C=S)cc21	inactive	inactive	inactive	inactive	inactive	inactive				
O=[N+]([O-])c1ccc(F)c(Cl)c1	inactive	inactive	inactive	inactive	inactive	inactive				

SMILES	Potency [1]	outcome [2]	Potency [3]	Potency [4]	Potency [5]	Potency [6]	Potency [7]	Potency [8]	Potency [9]	Potency [10]
Cc1cc(-c2ccc(N=Nc3cc(S(=O)(=O)O)c4ccccc4c3N)c(C)c2)ccc1N=Nc1cc(S(=O)(=O)O)c2ccccc2c1N	27.4 µM (active)	inactive	30.8 µM (active)			inactive				
O=C(/C=C/c1ccc(O)c(O)c1)O[C@@H](C(=O)O)[C@@H](OC(=O)/C=C/c1ccc(O)c(O)c1)C(=O)O	inactive	inactive	inactive	inactive	inactive	inactive				
CC(=O)c1ccc(C(C)=O)cc1	inactive	inactive	inactive	inactive	inactive	inactive				
CN1CCCCC1CCN1c2ccccc2Sc2ccc(S(C)=O)cc21 (configuration not stated)		inactive	inactive	inactive	inactive	inactive	inactive	inactive	inactive	inactive
Cc1ccc(N/N=c2\c(=O)cc/c(=N\Nc3ccc(S(=O)(=O)O)cc3)c2=O)c(C)c1		inactive	54.5 µM (active)	inactive	inactive	27.3 µM (active)	inactive	inactive	inactive	inactive
CCCCCCCCCCCCOCCOCCOCCOCCOCCOCCOCCOCCOCCO	8.41 µM (active)		23.7 µM (active)	10.6 µM (active)	10.7 µM (active)	inactive		5.96 µM (active)		inactive
CCCCN(CCCC)CC(O)c1cc(Cl)cc2c1-c1ccc(Cl)cc1/C2=C/c1ccc(Cl)cc1 (configuration not stated)	29.8 µM (active)		inactive	inactive		inactive	23.7 µM (active)	inactive	inactive	inactive
NC(=S)NC(N)=S		inactive	inactive	inactive	inactive	inactive	inactive	inactive	inactive	inactive
Cc1cc(C(C)(C)C)cc(C)c1CC1=NCCN1		inactive	inactive	inactive	inactive	inactive	inactive	inactive	inactive	inactive
CCCCCCCCCCCCCC[N+](C)(C)Cc1ccccc1		inactive	inactive	29.8 µM (active) and 13.9 µM (active)	21.3 µM (active) and 22.2 µM (active)	inactive and 24.7 µM (active)		26.6 µM (active)		inactive
CN(C)c1ccc(C(=C2C=CC(=[N+](C)C)C=C2)c2ccc(N(C)C)cc2)cc1	1.33 µM (active) and 431 nM (active) and 545 nM (active)		13.3 µM (active) and 12.1 µM (active) and 24.3 µM (active)	2.98 µM (active) and 608 nM (active) and 864 nM (active)	10.7 µM (active) and 8.67 µM (active) and 24.5 µM (active)	10.6 µM (active) and 3.05 µM (active) and 7.7 µM (active)		2.42 µM (active) and 3.86 µM (active)	34.7 µM [cytotoxic] (active)	3.07 µM [inconclusive] (active)
CCCCCCCCCCCCCCCC[N+](C)(C)CC	4.22 µM (active) and 6.13 µM (active)		54.6 µM (active)	9.44 µM (active) and 8.66 µM (active)	19 µM (active) and 55.1 µM (active)	21.1 µM (active) and 48.7 µM (active)				inactive
O=[N+]([O-])c1ccc(O)cc1C(F)(F)F	21.7 µM (active)					68.6 µM (active)				
O=C(c1ccc(O)c(O)c1)c1ccc(O)cc1O		inactive			inactive	inactive	3.85 µM (active)	inactive	34.6 µM [inconclusive] (active)	3.46 µM [inconclusive] (active)
COc1cccc2c1C(=O)c1c(O)c3c(c(O)c1C2=O)C[C@@](O)(C(C)=O)C[C@@H]3O[C@H]1C[C@H](N)[C@H](O)[C@H](C)O1	596 nM (active) and 154 nM (active)		21.1 µM (active) and 27.5 µM (active)	3.76 µM (active) and 615 nM (active)	inactive	10.6 µM (active) and 8.69 µM (active)				
CCCCC/C=C\C/C=C\CCCCCCCC(=O)O		inactive	inactive	inactive	inactive	inactive	inactive	inactive	inactive	inactive
Cl[Si](Cl)(c1ccccc1)c1ccccc1		inactive	inactive	inactive	inactive	inactive	inactive	inactive	inactive	inactive
O=S(=O)(O)c1ccc(N=Nc2c(O)ccc3ccccc23)cc1		inactive	27.3 µM (active)		inactive	17.2 µM (active)	inactive		inactive	inactive
CCC(=O)C(=O)CC		inactive	inactive		inactive					
COc1cc(S(=O)(=O)O)c(C)cc1N=Nc1c(O)ccc2cc(S(=O)(=O)O)ccc12		inactive	30.6 µM (active)		inactive	8.63 µM (active)			inactive	inactive
CN1CCC[C@@H]1CCO[C@](C)(c1ccccc1)c1ccc(Cl)cc1	26.6 µM (active)		inactive		inactive					
[Cu+]		inactive	inactive		inactive				inactive	inactive
CN1CCN2c3ccccc3Cc3ccccc3C2C1 (configuration not stated)	23.7 µM (active)		26.6 µM (active)	inactive	23.9 µM (active)	inactive				inactive
